Measurements as given in PubChem BioAssay AID1794842 (National Center for Advancing Translational Sciences (NCATS), 2023).
The whole screen tested about 2,800 compounds, of which fewer than 10 were called active. The call rests on the fitted dose curve; in most records, active means well fitted curve in the direction sought with a large enough effect; inconclusive means small, poorly fitted or top-dose-only effect, or another doubt; inactive means no such curve, though single readings can be large or run the other way. The list is a sample of the results.

Target: Metallo-beta-lactamase type 2 (Klebsiella pneumoniae) (UniProt C7C422)
Test: qHTS to identify inhibitors of the New Delhi Metallo-beta-lactamase (NDM): Meropenem screen against the machine-based learning selections. Further: % of control where 0% means no effect.
Conditions: Purified NDM-1, meropenem hydrolysis, absorbance 300 nm; series mostly up to 38.4 µM; activity change, negative = inhibition: at the top concentration
Source text: Assay Submitter (PI): James Inglese Ph.D., Patricia Dranchak Ph.D., Mahesh Aitha Ph.D. Assay Development and Screening Technology Laboratory (ADST) National Center for Advancing Translational Sciences (NCATS), Rockville, MD National Institute of Health (NIH), Bethesda, Maryland The metallo-beta-lactamases (MBL) are a main antibiotic resistance mechanism evolved by bacteria. There is an urgent clinical need for MBL inhibitors to mitigate this growing threat. To support a machine-based learning study, qHTS has been used to experimentally test inhibitors identified by prediction tools.
PROTOCOL TABLE (as described by Inglese et al., 2007) SEQUENCE No. (e.g., 1, 2, 3, etc.); […] (e.g., enzyme, Incubation, Reagent, etc.); VALUE; DESCRIPTION Primary Screen 1; NDM-1; 4 uL of 3 nM enzyme [2 nM final] in 50 mM HEPES (pH 7.0), 1 uM […], 0.01% Tween20; Use BioRaptr to dispense into two sets of Aurora black, clear bottom high base 1536-well plates 2; Compounds; 23 nL; Use Pin Tool (Wako) to transfer DMSO control and library compounds in DMSO 3; Incubate; >30 min 4a; Reagent; 2 uL of 50 uM nitrocefin [16.7 uM final] to one set of assay plates 4b; Reagent; 2 uL of 150 uM meropenem [50 uM final] to second set of assay plates 5a; Incubate; 15 min 5b; Incubate; 30 min 6a; Detector; Absorbance at 485 nm (bandwidth = 5 nm, 25 flashes/well) on Tecan Infinity 6b; Detector; Absorbance at 300 nm (bandwidth = 5 nm, 25 flashes/well) on Tecan Infinity NOTES (numbers refer to sequence above) 1; Column 1 of each plate received assay buffer without enzyme and columns 2-48 received enzyme for a final assay concentration of 2 nM. 2; Control plate contained DMSO in columns 1, 2, 3, and 4. 3; Compound interaction with enzyme. 4; Nitrocefin and meropenem substrates were prepared in the same assay buffer as step 1 for a final assay concentration of 16.7 uM and 50 uM, respectively, and added to all wells across respective sets of assay plates. 5; Default reader settings were applied for absorbance read at 485 nm (nitrocefin) or 300 nm (meropenem), bandwidth = 5 nm, 25 flashes/well. References: Inglese J, Shamu CE, Guy RK. 2007. Reporting data from high-throughput screening of small-molecule libraries. Nat Chem Biol. doi:10.1038/nchembio0807-438 Yasgar A, Shinn P, Jadhav A, Auld D, Michael S, Zheng W, Austin CP, Inglese J, Simeonov A. 2008. Compound Management for Quantitative High-Throughput Screening. J Lab Autom 13:79 - 89. doi:10.1016/j.jala.2007.12.004

Chain of Metallo-beta-lactamase type 2 (Klebsiella pneumoniae) (C7C422 whole entry, looked up): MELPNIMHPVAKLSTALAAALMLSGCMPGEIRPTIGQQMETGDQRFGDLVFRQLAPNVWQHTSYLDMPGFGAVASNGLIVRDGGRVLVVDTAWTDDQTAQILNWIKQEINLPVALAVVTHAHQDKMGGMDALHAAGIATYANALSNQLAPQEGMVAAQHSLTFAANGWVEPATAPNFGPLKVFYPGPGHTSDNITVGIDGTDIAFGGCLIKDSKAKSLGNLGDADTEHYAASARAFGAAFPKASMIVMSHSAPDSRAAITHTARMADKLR

Activity change, negative = inhibition, inactive:
C[C@@H](NS(=O)(=O)c1ccccc1)c1onc(-c2cccnc2)c1C(=O)O 2.4% [at 57.5 µM]
C#CCN(C)CC[C@@H]1CC[C@H](O)[C@@H](C(=O)N(C)Cc2ccccc2)O1 -1.25% [at 57.5 µM]
COCc1cc(C[C@@H]2CC[C@H](O)[C@@H](CNC(=O)C(C)(C)C)O2)no1 -0.975% [at 57.5 µM]
O=C(NC[C@H]1Cn2c(-c3ccccc3)cnc2CO1)C1CCOCC1 4.09% [at 57.5 µM]
O=C(NCc1ccccc1)O[C@H]1COCCN(c2nc3ccccc3o2)C1 0.432% [at 57.5 µM]
O=C(Cc1ccccc1)Nc1ccc([C@@H](O)[C@H]2COCC(=O)N2CC2CC2)cc1 -0.857% [at 57.5 µM]
CC[C@@]1(C(=O)O)C[C@H](C(=O)NC(CO)CO)[C@H](c2ccc(OC)cc2)N1C 24%
O=C(CN1CC2CC(C1)[C@H]1CCCC(=O)N1C2)NCc1cc(F)ccc1F (stereo partly specified) 1.21%
NCCn1cc(C(=O)NCC(O)c2ccccc2C(F)(F)F)nn1 (stereo unspecified) -3.94%
C[C@@H](NC(=O)c1cccs1)c1onc(-c2ccc(F)cc2)c1C(=O)O 3.33% [at 57.5 µM]
O=[N+]([O-])c1cccc(-c2noc([C@@H]3C[C@@H](O)CN3Cc3ccccc3)n2)c1 2.26% [at 57.5 µM]
CC(C)c1noc(-c2cccn3c(CNC(=O)c4cccc5[nH]ccc45)nnc23)n1 5.92%
CN(C)c1nccnc1OC1CCN(C(=O)CCCc2ccccc2)C1 (stereo unspecified) -0.852%
Cc1cc(C(=O)NCCc2csc(-c3cccnc3)n2)cc(S(N)(=O)=O)c1C 2.03%
CC1(C)[C@H](Cc2cc(CCO)on2)C[C@@H]1N(S(C)(=O)=O)S(C)(=O)=O 13.4% [at 57.5 µM]
CC(C)CCN1CCNC(=O)C1CC(=O)N(Cc1nccs1)C1CC1 (stereo unspecified) 5.54%
Cn1c(CN2CCOCC2)nnc1C1CCN(c2ncccc2C#N)CC1 0.311%
CCCCNC(=O)c1cccc(CN2C(=O)CC(c3ccccc3C)C(C(=O)OCC)=C2C)c1 (stereo unspecified) 5.31%
Cn1cnc2cc(-c3ccc(CO)cc3)cc(C(=O)NCc3cccnc3)c21 15% [at 57.5 µM]
Cc1cc(F)ccc1OC1CN(Cc2ccc(F)cc2)C1 -0.758% [at 57.5 µM]
COc1ccc(-c2noc([C@@H]3Cc4nc[nH]c4CN3Cc3ccc(NC(C)=O)cc3)n2)cc1 10.7%
CC1(C)C[C@H](NC(=O)c2ccccc2)[C@@]2(CCC(=O)NCCN3CCOCC3)CC[C@](C)(O)C[C@@H]12 0.402%
CC(C)(C)c1ccc(C(=O)Nc2nc3c(s2)C[C@@H]2[C@](C)(CO)[C@H](O)CC[C@@]2(C)[C@@H]3CC(=O)NC2CC2)cc1 1.17%
O=C(COc1ccccc1Cl)N1CCCC(O)(CN2CCCC2)C1 (stereo unspecified) -0.507%
COCC(=O)NC[C@@H]1C=C(C)[C@H](CC(=O)Nc2ccccn2)C[C@H]1C(C)C 2.59% [at 57.5 µM]
Cc1cnccc1N1CCCN(C(=O)c2cccc(C3CCCNC3)c2)CC1 (stereo unspecified) -1.96%
COC(=O)[C@@H]1Cc2ncn(C)c2CN1C(=O)c1ccc(-c2ccccc2)cc1 15% [at 57.5 µM]
NC(=O)[C@H](Cc1cccs1)NC(=O)C1=C[C@@H](NC(=O)c2ccc(F)c(Cl)c2)[C@@H](O)[C@H](O)C1 0.292%
COc1ccc(CN2CCNc3cc(Nc4cccnc4)ncc3C2)cc1O 3.47% [at 57.5 µM]
CN1C[C@H](NCc2cccc(Cl)c2)CCC[C@@H](C(=O)NC2CC2)CC1=O 0.224% [at 57.5 µM]
COc1ccc(CCC(=O)N2CCC(N3CC4CC(C3)[C@H]3CCCC(=O)N3C4)CC2)cc1 (stereo partly specified) -0.571%
COC[C@H]1CCCN1C(=O)C[C@@H]1O[C@H](CNS(C)(=O)=O)[C@@H](O)[C@H]1O 19.9% [at 57.5 µM]
CN[C@@H](CO)C(=O)NCc1nc(-c2cccc(F)c2)c(-c2ccccn2)[nH]1 29%
COc1ccc(-c2nc3ccncc3[nH]2)cc1 21.9% [at 76.7 µM]
CC(=O)N1CCC(N[C@H]2CC(C)(C)[C@@H]3C[C@@](C)(O)CC[C@]23CCC(=O)NCCN2CCOCC2)CC1 -0.0233%
CC(O)CNS(=O)(=O)c1cccc(C(=O)Nc2cccc3c2CCC3)c1 (stereo unspecified) 2.1%
COCCN1C(=O)CCc2cc(NC(=O)c3ccc(C)c(C)c3)ccc21 10.8%
OC[C@H]1CCN(c2ccnc3c(C(F)(F)F)cccc23)C[C@H]1O 1.06%
CC1CCN([C@@H]2[C@H](O)[C@H](CO)O[C@@H]2CNC(=O)c2ccccc2)CC1 18.5% [at 57.5 µM]
CC(=O)N1CCC(N2C[C@@H]3OCC(=O)N[C@@H]3C2)CC1 1.4% [at 76.7 µM]
NC(=O)c1cccc(-c2n[nH]c3c2CC(=O)N(CC2CCOCC2)C3)c1 5.77% [at 57.5 µM]
O=c1c2nc(-c3cccc(O)c3)ccc2ncn1Cc1ccccn1 13.6% [at 57.5 µM]
Cc1cc(C(=O)N[C@H]2[C@H](O)[C@H](O)C[C@@H]2c2cccnc2)no1 0.945% [at 57.5 µM]
COc1ccc(F)c(CN2CCCC(O)(CN(C)Cc3cc(C)on3)C2=O)c1 (stereo unspecified) 11.8%
O=C(Nc1cccnc1)c1ccnc(-c2nnc3ccc(Nc4ccccc4)nn23)c1 28.9% [at 57.5 µM]
CCc1nc2c(c(-c3ccc(Cl)cc3)n1)CCN(Cc1ccc(F)cc1)CC2 -1.49%
COCc1cn(C[C@H]2C[C@@H](NCc3nccs3)[C@H](O)[C@@H]2O)nn1 47.1%
NC(=O)[C@H](Cc1cccs1)NC(=O)C1=C[C@@H](NC(=O)NC2CCCCC2)[C@@H](O)[C@H](O)C1 -0.293%
CC(C)C1CN(C(=O)c2ccccc2-c2ncc[nH]2)CCC(=O)N1CC1CC1 (stereo unspecified) -1.59%
COC(=O)[C@H]1CN(C(C)=O)CCN1C(C)=O -0.0382% [at 76.7 µM]
O=C(Cc1csc(-c2ccccc2)n1)N[C@H](c1ccccn1)C1CC(O)C1 (stereo partly specified) 7.84%
Cc1cn(CC(=O)NC2CCOC3(CCOCC3)C2)c(=O)[nH]c1=O (stereo unspecified) -0.851%
O=C1CN(C(=O)[C@H]2CN(Cc3ccccc3)C[C@H]2C(=O)O)CCN1 50.1%
Cc1noc(C2CC3(CCN(C(=O)C4CCC4)CC3)CN2C)n1 (stereo unspecified) 1.47%
Cc1ncsc1CCC(=O)N[C@@H]1CCOC[C@H]1OCC(=O)O 24.4%
Cc1cc2c(cc1C(=O)N[C@H](c1ccccn1)C1CC(O)C1)OCCO2 (stereo partly specified) 2.04%
Cc1ccn2c(C(=O)N3CCCC(c4[nH]ncc4-c4ccccc4)C3)nnc2n1 (stereo unspecified) 3.57%
c1cncc(Nc2cc3c(cn2)CN(Cc2ccsc2)CCN3)c1 6.63% [at 57.5 µM]
CC[C@@]1(O)CCN(C(=O)c2cccc(CCC(C)(C)O)c2)C[C@H]1O 1.82%
O=C(c1ccoc1)N1CCCC(CCc2ccc(F)c(F)c2)C1 (stereo unspecified) -0.603%
Cc1cc(C)c(CNC(=O)c2nc(-c3cccc(O)c3)cc3[nH]ccc23)c(=O)[nH]1 15.9% [at 57.5 µM]
